# According to the supplement of paper PMC8728848:
# Shown is part of a subset that was picked to be rich in the strongest signals.
# B1: PkBDPgamma (Plasmodium knowlesi) (protein)
# chain: SAINQIFLQNNVMDKCNDKRKRGERDWDCPTEKDVCIPDRRYQLCMMEITNLVDTDTHFHSDIIFRKSYSRRRLIYDVGGRGDLLLKKYNNVYSEDLCKDIKWSLQDFGDIIMGTDMEGIGYSLVVQNNLRSIFGTGTSAELDRKKWWNDHKKDIWKAMILSVKEKNRYSAWNCKEDVQIKVEPQIYRWIREWGRDYMSEFREQRRKLNEKCEDKLYYSTMLICTLPPCNNACKSYDEWITGKKKQWDVLSTKFSSVKKAQKIETENIARAYDILKQELNGFNEVTFENEINKRDKLYNYFCVCIVQEARKNTQENVKNVGSGVESKAPSSNPINEAVKSSSGEGKVQEDSAHRSVNEGEGKSSTNEADPGSQPGAAASGGGSGGGTGGGVDLAPQMLRELQETNAALQDVRELLRQQVKEITFLKNTVMECDACGGPLDRNLPPLAPLGPTGGWSHPQFEK
# Experiments:
# Assay in all cases: glycan array binding signal (z-score within array); higher = stronger binding
# Details in all cases: glycan notation: IUPAC condensed, linker removed
# [1] = target: Fuc(a1-2)Gal(b1-3)GlcNAc(b1-3)GalNAc
# Procedure, shortened: (§1)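 Glycan array data were curated from 3228 arrays in the Consortium for Functional Glycomics database and kept only where the protein sequence was available. Glycan names were converted to IUPAC-condensed notation, and columns mapping to the same glycan were averaged. The binding signal is a within-array Z-score, averaged across arrays of the same protein sequence at different concentrations or buffers and across linkers. Negative Z-scores can be read as non-binding.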
# Fuc(a1-2)Gal(b1-4)Glc = target: Fuc(a1-2)Gal(b1-4)Glc
# Procedure, shortened: as §1
# [2] = target: Fuc(a1-2)Gal(b1-4)GlcNAc(b1-2)[Fuc(a1-2)Gal(b1-4)GlcNAc(b1-4)]Man(a1-3)[Fuc(a1-2)Gal(b1-4)GlcNAc(b1-2)Man(a1-6)]Man(b1-4)GlcNAc(b1-4)GlcNAc
# Procedure, shortened: as §1
# [3] = target: Fuc(a1-2)Gal(b1-4)GlcNAc(b1-3)GalNAc
# Procedure, shortened: as §1
# [4] = target: Fuc(a1-2)Gal(b1-4)GlcNAc(b1-3)[Fuc(a1-3)[Gal(b1-4)]GlcNAc(b1-6)]Gal(b1-4)Glc
# Procedure, shortened: as §1
# [5] = target: Fuc(a1-2)Gal(b1-4)[Fuc(a1-3)]GlcNAc(b1-2)[Fuc(a1-2)Gal(b1-4)[Fuc(a1-3)]GlcNAc(b1-4)]Man(a1-3)[Fuc(a1-2)Gal(b1-4)[Fuc(a1-3)]GlcNAc(b1-2)Man(a1-6)]Man(b1-4)GlcNAc(b1-4)GlcNAc
# Procedure, shortened: as §1
# [6] = target: Fuc(a1-2)[Gal(a1-3)]Gal(b1-4)GlcNAc(b1-2)Man(a1-3)[Fuc(a1-2)[Gal(a1-3)]Gal(b1-4)GlcNAc(b1-2)Man(a1-6)]Man(b1-4)GlcNAc(b1-4)GlcNAc
# Procedure, shortened: as §1
# [7] = target: Fuc(a1-2)[GalNAc(a1-3)]Gal(b1-3)GlcNAc
# Procedure, shortened: as §1
# [8] = target: Fuc(a1-2)[GalNAc(a1-3)]Gal(b1-3)GlcNAc(b1-6)GalNAc
# Procedure, shortened: as §1
# [9] = target: Fuc(a1-2)[GalNAc(a1-3)]Gal(b1-4)GlcNAc(b1-2)Man(a1-3)[Fuc(a1-2)[GalNAc(a1-3)]Gal(b1-4)GlcNAc(b1-2)Man(a1-6)]Man(b1-4)GlcNAc(b1-4)GlcNAc
# Procedure, shortened: as §1
# [10] = target: Fuc(a1-2)[GalNAc(a1-3)]Gal(b1-4)GlcNAc(b1-6)GalNAc
# Procedure, shortened: as §1
# [11] = target: Fuc(a1-3)[Gal(b1-4)]GlcNAc(b1-3)GalNAc
# Procedure, shortened: as §1
# Fuc(a1-4)GlcNAc = target: Fuc(a1-4)GlcNAc
# Procedure, shortened: as §1
# Gal(a1-3)Gal(b1-4)GlcNAc = target: Gal(a1-3)Gal(b1-4)GlcNAc
# Procedure, shortened: as §1
# Gal(b1-2)Gal = target: Gal(b1-2)Gal
# Procedure, shortened: as §1
# Gal(b1-3)Gal = target: Gal(b1-3)Gal
# Procedure, shortened: as §1
# [12] = target: Gal(b1-3)GalNAc(b1-4)Gal(b1-4)Glc
# Procedure, shortened: as §1
# [13] = target: Gal(b1-3)GlcNAc(a1-6)Gal(b1-4)GlcNAc
# Procedure, shortened: as §1
# [14] = target: Gal(b1-3)GlcNAc(b1-3)Gal(b1-3)GlcNAc
# Procedure, shortened: as §1
# [15] = target: Gal(b1-3)GlcNAc(b1-3)Gal(b1-4)[Fuc(a1-3)]GlcNAc(b1-6)[Gal(b1-3)GlcNAc(b1-3)]Gal(b1-4)Glc
# Procedure, shortened: as §1
# [16] = target: Gal(b1-3)[Fuc(a1-4)]GlcNAc(b1-6)GalNAc
# Procedure, shortened: as §1
# [17] = target: Gal(b1-4)GlcNAc(b1-3)Gal(b1-4)GlcNAc(b1-2)[Gal(b1-4)GlcNAc(b1-3)Gal(b1-4)GlcNAc(b1-6)]Man(a1-6)[Gal(b1-4)GlcNAc(b1-3)Gal(b1-4)GlcNAc(b1-2)Man(a1-3)]Man(b1-4)GlcNAc(b1-4)GlcNAc
# Procedure, shortened: as §1
# [18] = target: Gal(b1-4)GlcNAc(b1-3)Gal(b1-4)GlcNAc(b1-3)Gal(b1-4)GlcNAc(b1-2)Man(a1-3)[Gal(b1-4)GlcNAc(b1-3)Gal(b1-4)GlcNAc(b1-3)Gal(b1-4)GlcNAc(b1-2)Man(a1-6)]Man(b1-4)GlcNAc(b1-4)GlcNAc
# Procedure, shortened: as §1
# [19] = target: Gal(b1-4)GlcNAc(b1-3)Gal(b1-4)GlcNAc(b1-3)Gal(b1-4)GlcNAc(b1-3)Gal(b1-4)GlcNAc(b1-3)Gal(b1-4)GlcNAc(b1-2)Man(a1-3)[Gal(b1-4)GlcNAc(b1-3)Gal(b1-4)GlcNAc(b1-3)Gal(b1-4)GlcNAc(b1-3)Gal(b1-4)GlcNAc(b1-3)Gal(b1-4)GlcNAc(b1-2)Man(a1-6)]Man(b1-4)GlcNAc(b1-4)GlcNAc
# Procedure, shortened: as §1
# [20] = target: Gal(b1-4)GlcNAc(b1-3)Gal(b1-4)GlcNAc(b1-3)Gal(b1-4)GlcNAc(b1-3)Gal(b1-4)GlcNAc(b1-3)Gal(b1-4)GlcNAc(b1-2)[Gal(b1-4)GlcNAc(b1-3)Gal(b1-4)GlcNAc(b1-3)Gal(b1-4)GlcNAc(b1-3)Gal(b1-4)GlcNAc(b1-3)Gal(b1-4)GlcNAc(b1-6)]Man(a1-6)[Gal(b1-4)GlcNAc(b1-3)Gal(b1-4)GlcNAc(b1-3)Gal(b1-4)GlcNAc(b1-3)Gal(b1-4)GlcNAc(b1-3)Gal(b1-4)GlcNAc(b1-2)Man(a1-3)]Man(b1-4)GlcNAc(b1-4)[Fuc(a1-6)]GlcNAc
# Procedure, shortened: as §1
# [21] = target: Gal3S(b1-4)[Fuc(a1-3)]GlcNAc
# Procedure, shortened: as §1
# Gal3S6S(b1-4)GlcNAc6S = target: Gal3S6S(b1-4)GlcNAc6S
# Procedure, shortened: as §1
# GalNAc(a1-3)Gal = target: GalNAc(a1-3)Gal
# Procedure, shortened: as §1
binder,measurement,setting,value
B1,glycan array binding signal (z-score),[1],0.928
same,glycan array binding signal (z-score),Fuc(a1-2)Gal(b1-4)Glc,-0.028
same,glycan array binding signal (z-score),[2],-0.391
same,glycan array binding signal (z-score),[3],1.14
same,glycan array binding signal (z-score),[4],-0.305
same,glycan array binding signal (z-score),[5],0.541
same,glycan array binding signal (z-score),[6],0.37
same,glycan array binding signal (z-score),[7],0.388
same,glycan array binding signal (z-score),[8],-0.403
same,glycan array binding signal (z-score),[9],0.106
same,glycan array binding signal (z-score),[10],-0.264
same,glycan array binding signal (z-score),[11],0.185
same,glycan array binding signal (z-score),Fuc(a1-4)GlcNAc,-0.191
same,glycan array binding signal (z-score),Gal(a1-3)Gal(b1-4)GlcNAc,-0.331
same,glycan array binding signal (z-score),Gal(b1-2)Gal,-0.181
same,glycan array binding signal (z-score),Gal(b1-3)Gal,0.074
same,glycan array binding signal (z-score),[12],0.593
same,glycan array binding signal (z-score),[13],-0.036
same,glycan array binding signal (z-score),[14],-0.37
same,glycan array binding signal (z-score),[15],-0.308
same,glycan array binding signal (z-score),[16],-0.142
same,glycan array binding signal (z-score),[17],0.897
same,glycan array binding signal (z-score),[18],0.866
same,glycan array binding signal (z-score),[19],1.25
same,glycan array binding signal (z-score),[20],0.939
same,glycan array binding signal (z-score),[21],-0.081
same,glycan array binding signal (z-score),Gal3S6S(b1-4)GlcNAc6S,-0.041
same,glycan array binding signal (z-score),GalNAc(a1-3)Gal,-0.429
